# Measured values from PubChem BioAssay (Tox21).
# A number with no mark means an inactive call. Records with an inconclusive call do not appear. Entries that show only a call come without a potency. Active and inactive are the calls of the source. Unless noted, calls follow the shape of the dose curve; as a rule, active = well fitted curve in the direction sought with a large enough effect in the repeat runs; inconclusive = weak or mixed curves; inactive = no such curve, though single readings can be large; an effect the other way counts as inactive or inconclusive.
# What was measured:
# [1] = qHTS assay for small molecule agonists of the p53 signaling pathway (AID 651631; calls by dose curve; also: nearly all actives have a fitted effect of over 15% in size; also: potency is read from the fitted curve at half-maximal effect)
# In short: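 HCT-116 p53RE-bla reporter line, 16 h compound treatment at 37 °C, then fluorescence after 2 h with B/G FRET substrate.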
# [2] = qHTS assay for small molecules that induce genotoxicity in human embryonic kidney cells expressing luciferase-tagged ATAD5 (AID 651632); also: nearly all actives have a fitted effect of over 15% in size; also: potency is read from the fitted curve at half-maximal effect
# In short: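 Luminescent reporter readout, HEK293T ATAD5-luc line: 16 hr drug exposure (37C, 5% CO2) followed by Amplite, 30 min RT.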
# [3] = qHTS assay for small molecule agonists of the p53 signaling pathway - cell viability (AID 651633; calls by dose curve; also: nearly all actives have a fitted effect of over 30% in size; also: potency is read from the fitted curve at half-maximal effect;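 as to activity change, negative = cytotoxicity: p53RE-bla HCT reporter cells with a stable beta-lactamase p53 reporter; series mostly up to about 83 µM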)
# In short: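 p53RE-bla cells, seeded at 4,000 per well and rested 5 h at 37 C/5% CO2, received compounds in DMSO for 16 h at 37 C. CellTiter-Glo was then added, and luminescence was read after 30 min at room temperature to gauge cytotoxicity.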
# [4] = qHTS assay for small molecules that induce genotoxicity in human embryonic kidney cells expressing luciferase-tagged ATAD5 - cell viability (AID 651634; calls by dose curve; also: nearly all actives have a fitted effect of over 25% in size)
# In short: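 Viability read: CellTiter-Fluor fluorescence, 30 min at 37C. Cells: HEK293T, luciferase-tagged ATAD5. Exposure: 15.5 hr, 37C, 5% CO2, compound or DMSO vehicle.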
# [5] = qHTS assay for small molecule disruptors of the mitochondrial membrane potential - cell viability (AID 720634; calls by dose curve;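 also: human HepG2 liver cancer cells; series mostly up to about 83 µM; nearly all actives have a fitted effect of over 20% in size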)
# In short: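 HepG2, 1 hr compound, 37 C. ATP luminescence via CellTiter-Glo, 30 min RT, same well as m-MPI.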
# [6] = qHTS assay to test for compound auto fluorescence at 535 nm (green) in HepG2 cells (AID 720675)
# [7] = qHTS assay to test for compound auto fluorescence at 460 nm (blue) in HEK293 cells (AID 720678)
# In short: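 HEK293 cells (2,000 per well, medium with 10% dialyzed FBS) attached for 4-5 hr at 37C, then received compound and stood overnight at 37C, 5% CO2. Blue fluorescence was read at Ex/Em 405/460 nm and expressed relative to triamterene.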
# [8] = qHTS assay to test for compound auto fluorescence at 590 nm (red) in HEK293 cells (AID 720679)
# In short: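 HEK293 cells (2,000/well, medium with 10% dialyzed FBS) attached for 4-5 hr at 37C, received 23 nL compound and were incubated overnight at 37C, 5% CO2. Red fluorescence was then read at 540/590nm Ex/Em, referenced to Rose Bengal sodium.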
# [9] = qHTS assay for small molecule disruptors of the mitochondrial membrane potential (AID 720635); also: potency is read from the fitted curve at half-maximal effect
# In short: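 HepG2 cells (2,000/well) attached overnight at 37C, then took compound for 1 hr at 37C, 5% CO2. Mito-MPS dye was added for 30 min; fluorescence was read at 490/535 nm (monomers) and 540/590 nm (aggregates).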
# [10] = qHTS assay to test for compound auto fluorescence at 590 nm (red) in HepG2 cells (AID 720674)
# In short: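 Compound auto-fluorescence is scored relative to Rose Bengal sodium, measured at 540/590 nm in live HepG2 cultures after 1 hr compound contact (37 C, 5% CO2).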
compound,measurement,setting,value
COC(C)OC,Potency,[1],inactive
same,Potency,[2],inactive
same,Potency,[3],inactive
same,Potency,[4],inactive
same,Potency,[5],inactive
same,Potency,[6],inactive
same,outcome,[7],inactive
same,Potency,[8],inactive
O=S(=O)(Oc1ccc(Cl)cc1)c1ccccc1,Potency,[1],inactive
same,Potency,[2],inactive
same,Potency,[3],inactive
same,Potency,[4],inactive
same,Potency,[9],19.3 µM (active)
same,Potency,[10],inactive
same,Potency,[6],inactive
same,outcome,[7],inactive
same,Potency,[8],inactive
CCCCCCCN,Potency,[1],inactive
same,Potency,[2],inactive
same,Potency,[3],inactive
same,Potency,[4],inactive
same,Potency,[5],inactive
same,Potency,[10],inactive
same,outcome,[7],inactive
same,Potency,[8],inactive
CN1C[C@H]2c3ccccc3Oc3ccc(Cl)cc3[C@@H]2C1,Potency,[1],29.8 µM (active)
same,Potency,[2],inactive
same,Potency,[3],inactive
same,Potency,[5],inactive
same,Potency,[9],inactive
same,Potency,[10],inactive
same,Potency,[6],inactive
same,outcome,[7],inactive
same,Potency,[8],inactive
COc1cc(C(=O)OCCCN2CCCN(CCCOC(=O)c3cc(OC)c(OC)c(OC)c3)CC2)cc(OC)c1OC,Potency,[1],inactive
same,Potency,[2],8.41 µM (active)
same,Potency,[4],inactive
same,Potency,[5],inactive
same,Potency,[10],inactive
same,Potency,[6],inactive
same,outcome,[7],inactive
same,Potency,[8],inactive
C/C=C/C=C/CO,Potency,[1],inactive
same,Potency,[2],inactive
same,Potency,[4],inactive
same,Potency,[9],inactive
same,Potency,[6],inactive
same,outcome,[7],inactive
same,Potency,[8],inactive
OCCNCc1ccccc1,Potency,[1],inactive
same,Potency,[2],inactive
same,Potency,[5],inactive
same,Potency,[9],inactive
same,Potency,[10],inactive
same,outcome,[7],inactive
same,Potency,[8],inactive
CCCCc1nc2cccnc2n1Cc1ccc(-c2ccccc2-c2nnn[nH]2)cc1,Potency,[1],inactive
same,Potency,[2],inactive
same,Potency,[3],inactive
same,Potency,[10],inactive
same,Potency,[6],inactive
same,outcome,[7],inactive
same,Potency,[8],inactive
O=[N+]([O-])c1ccc(NCCO)c(OCCO)c1,Potency,[1],inactive
same,Potency,[2],inactive
same,Potency,[3],inactive
same,Potency,[5],inactive
same,Potency,[9],inactive
same,Potency,[10],inactive
same,Potency,[6],inactive
same,outcome,[7],inactive
same,Potency,[8],inactive
C[C@H]1C[C@H]2[C@@H]3CCC4=CC(=O)C=C[C@]4(C)[C@@]3(Cl)[C@@H](O)C[C@]2(C)[C@@]1(O)C(=O)CO,Potency,[1],inactive
same,Potency,[2],inactive
same,Potency,[3],inactive
same,Potency,[5],inactive
same,Potency,[9],inactive
same,Potency,[10],inactive
same,Potency,[6],inactive
same,outcome,[7],inactive
same,Potency,[8],inactive
CC(C)(O)c1ccc(CNC(=O)c2cccnc2Oc2ccc(F)cc2)cc1,Potency,[1],inactive
same,Potency,[2],inactive
same,Potency,[4],inactive
same,Potency,[5],inactive
same,Potency,[9],inactive
same,Potency,[10],inactive
same,outcome,[7],inactive
same,Potency,[8],inactive
CC(=O)c1ccc2c(c1)N(CCCN(C)C)c1ccccc1S2,Potency,[1],inactive
same,Potency,[2],inactive
same,Potency,[4],inactive
same,"fluorescence, relative to Rose Bengal",[10],-0.407% [at 18.6 µM]
same,"fluorescence, % of fluorescein control",[6],0.0535% [at 18.6 µM]
same,"fluorescence, % of triamterene",[7],-0.118% [at 18.6 µM]
same,"fluorescence, % of fluorescent control",[8],0.0215% [at 18.6 µM]
c1ccc(C(O[C@H]2CCCN(CCc3ccc4c(c3)OCO4)C2)c2ccccc2)cc1,Potency,[1],inactive
same,Potency,[2],inactive
same,Potency,[4],inactive
same,Potency,[5],inactive
same,Potency,[10],inactive
same,outcome,[7],inactive
same,Potency,[8],inactive
Cc1ccccc1S(=O)(=O)O,Potency,[1],inactive
same,Potency,[2],inactive
same,Potency,[3],inactive
same,Potency,[5],inactive
same,Potency,[9],inactive
same,Potency,[6],inactive
same,outcome,[7],inactive
same,Potency,[8],inactive
C/C=C/C(=O)CC,activation,[1],-0.927% [at 18 µM]
same,activation,[2],0.488% [at 17.9 µM]
same,"activity, negative = cytotoxicity",[4],-7.15% [at 17.9 µM]
same,"activity change, negative = cytotoxicity",[5],4.97% [at 17.9 µM]
same,"ratio activity, negative = MMP loss",[9],2.87% [at 17.9 µM]
same,"fluorescence, relative to Rose Bengal",[10],-0.234% [at 18.6 µM]
same,"fluorescence, % of fluorescein control",[6],0.0122% [at 18.6 µM]
same,"fluorescence, % of triamterene",[7],-0.166% [at 18.6 µM]
same,"fluorescence, % of fluorescent control",[8],-0.535% [at 18.6 µM]
C[N+]1(CC2COC(c3ccccc3)(C3CCCCC3)O2)CCCCC1 (stereo not drawn),Potency,[1],inactive
same,Potency,[2],inactive
same,Potency,[4],inactive
same,Potency,[9],inactive
same,Potency,[6],inactive
same,outcome,[7],inactive
same,Potency,[8],inactive
COc1cc2nc(N3CCN(C(=O)C4COc5ccccc5O4)CC3)nc(N)c2cc1OC (stereo not drawn),Potency,[1],inactive
same,Potency,[2],inactive
same,Potency,[3],inactive
same,Potency,[5],inactive
same,Potency,[9],inactive
same,Potency,[10],inactive
same,Potency,[6],inactive
same,outcome,[7],inactive
same,Potency,[8],inactive
COS(=O)(=O)C(F)(F)F,Potency,[1],inactive
same,Potency,[2],inactive
same,Potency,[4],inactive
same,Potency,[5],inactive
same,Potency,[10],inactive
same,Potency,[6],inactive
same,outcome,[7],inactive
same,Potency,[8],inactive
NC(=O)C(c1ccccc1)(c1ccccc1)[C@@H]1CCN(CCc2ccc3c(c2)CCO3)C1,Potency,[1],inactive
same,Potency,[2],inactive
same,Potency,[4],inactive
same,Potency,[5],inactive
same,Potency,[6],inactive
same,outcome,[7],inactive
same,Potency,[8],inactive
O=C(Nc1ccc(S(=O)(=O)N2CCOCC2)cc1)c1cc(Cl)ccc1NS(=O)(=O)c1ccc(Cl)s1,Potency,[1],26.6 µM (active)
same,Potency,[2],inactive
same,Potency,[3],9.44 µM (active)
same,Potency,[10],inactive
same,Potency,[6],inactive
same,outcome,[7],inactive
same,Potency,[8],inactive
CC(C)OC(=O)C(C)N(C(=O)c1ccccc1)c1ccc(F)c(Cl)c1 (stereo not drawn),Potency,[1],inactive
same,Potency,[2],inactive
same,Potency,[3],inactive
same,Potency,[6],inactive
same,outcome,[7],inactive
same,Potency,[8],inactive
Cc1oc2c(NC(=O)c3c(Cl)cccc3Cl)cccc2c1C(C)(C)O,Potency,[1],inactive
same,Potency,[2],inactive
same,Potency,[3],inactive
same,Potency,[10],inactive
same,Potency,[6],inactive
same,outcome,[7],inactive
same,Potency,[8],inactive
CCOc1ccc(N)c([N+](=O)[O-])c1,Potency,[1],inactive
same,Potency,[2],inactive
same,Potency,[5],inactive
same,Potency,[9],inactive
same,Potency,[10],inactive
same,Potency,[6],inactive
same,outcome,[7],inactive
same,Potency,[8],inactive
Nc1cccc(S(=O)(=O)c2cccc(N)c2)c1,Potency,[1],inactive
same,Potency,[2],inactive
same,Potency,[3],inactive
same,Potency,[10],inactive
same,Potency,[6],inactive
same,outcome,[7],inactive
same,Potency,[8],inactive
CC1=CCCC(C)(C)C12CCC(C)O2 (stereo not drawn),Potency,[1],inactive
same,Potency,[2],inactive
same,Potency,[4],inactive
same,Potency,[5],inactive
same,Potency,[6],inactive
same,outcome,[7],inactive
same,Potency,[8],inactive
C[C@@H](c1ncncc1F)C(O)(Cn1cncn1)c1ccc(F)cc1F (stereo partly drawn),Potency,[1],inactive
same,Potency,[2],inactive
same,Potency,[3],inactive
same,Potency,[5],inactive
same,Potency,[10],inactive
same,Potency,[6],inactive
same,outcome,[7],inactive
same,Potency,[8],inactive
CNCCCN1c2ccccc2CCc2ccccc21,Potency,[1],inactive
same,Potency,[2],inactive
same,Potency,[3],inactive
same,"fluorescence, relative to Rose Bengal",[10],-0.337% [at 18.6 µM]
same,"fluorescence, % of fluorescein control",[6],0.0155% [at 18.6 µM]
same,"fluorescence, % of triamterene",[7],0.119% [at 18.6 µM]
same,"fluorescence, % of fluorescent control",[8],0.0732% [at 18.6 µM]
